Consider one sequence from paper PMC7862700, “An all-to-all approach to the identification of sequence-specific readers for epigenetic DNA modifications on cytosine”.

What all share (test): DAPPL (digital affinity profiling via proximity ligation, sequencing); 10 mM Tris-HCl pH 7.5, 50 mM NaCl, 1 mM DTT, 4% glycerol, room temperature, 30 min; GST-TFs on glutathione beads, 16-mer random dsDNA library, 0.1% formaldehyde crosslink after washing; high values mean tight binding
The target of test [1] is T1, FLI1 (Homo sapiens, UniProt Q01543 1-452).
T1 sequence: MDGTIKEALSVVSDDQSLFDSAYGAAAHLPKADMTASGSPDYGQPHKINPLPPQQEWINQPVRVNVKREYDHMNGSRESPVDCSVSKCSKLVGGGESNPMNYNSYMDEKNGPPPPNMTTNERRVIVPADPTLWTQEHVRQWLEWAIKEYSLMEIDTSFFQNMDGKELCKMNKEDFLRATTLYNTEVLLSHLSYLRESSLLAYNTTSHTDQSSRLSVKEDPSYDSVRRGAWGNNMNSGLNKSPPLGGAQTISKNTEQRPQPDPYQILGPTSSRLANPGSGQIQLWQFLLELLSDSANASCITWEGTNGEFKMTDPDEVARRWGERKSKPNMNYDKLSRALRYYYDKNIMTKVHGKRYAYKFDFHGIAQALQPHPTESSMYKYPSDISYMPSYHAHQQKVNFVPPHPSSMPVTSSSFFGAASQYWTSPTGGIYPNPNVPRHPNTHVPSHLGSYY
Particulars: protein: recombinant; tags: N-terminal GST; dsDNA, one strand shown. In a few lines:
(§1)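 Pools of DNA-barcoded human transcription factors, expressed in yeast as GST fusions on glutathione beads and combined with a tag-only sample, were incubated with 200 nmole of a 16-mer random double-stranded DNA library. Incubation took 30 min at room temperature in Tris/NaCl/DTT/glycerol buffer and was followed by washing, 0.1% formaldehyde crosslinking, proximity ligation (BsaI/T4 ligase, 1 h, 37 °C), PCR amplification and sequencing on an Illumina NextSeq500. Binding signal is the ratio of a hexamer's read frequency for a factor to its frequency for the tag-only sample.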

The target in test [2] is T2, ELK1 (Homo sapiens, UniProt P19419 1-428).
T2 sequence: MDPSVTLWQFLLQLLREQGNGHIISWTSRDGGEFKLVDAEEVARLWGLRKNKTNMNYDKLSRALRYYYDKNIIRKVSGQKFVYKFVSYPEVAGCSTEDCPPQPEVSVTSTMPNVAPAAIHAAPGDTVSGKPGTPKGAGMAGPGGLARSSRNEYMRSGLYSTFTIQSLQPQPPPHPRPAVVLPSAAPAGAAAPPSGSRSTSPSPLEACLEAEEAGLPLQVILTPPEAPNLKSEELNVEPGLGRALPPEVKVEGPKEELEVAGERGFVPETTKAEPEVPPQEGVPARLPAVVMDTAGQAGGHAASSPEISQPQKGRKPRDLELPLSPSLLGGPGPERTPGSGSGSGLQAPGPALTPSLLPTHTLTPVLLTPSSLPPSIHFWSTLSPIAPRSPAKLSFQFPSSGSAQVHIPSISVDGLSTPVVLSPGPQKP
Particulars: protein: recombinant; tags: N-terminal GST; dsDNA, one strand shown. In a few lines:
as §1

For test [3], the target named is T3, GABPA (Homo sapiens, UniProt Q06546 1-454).
T3 sequence: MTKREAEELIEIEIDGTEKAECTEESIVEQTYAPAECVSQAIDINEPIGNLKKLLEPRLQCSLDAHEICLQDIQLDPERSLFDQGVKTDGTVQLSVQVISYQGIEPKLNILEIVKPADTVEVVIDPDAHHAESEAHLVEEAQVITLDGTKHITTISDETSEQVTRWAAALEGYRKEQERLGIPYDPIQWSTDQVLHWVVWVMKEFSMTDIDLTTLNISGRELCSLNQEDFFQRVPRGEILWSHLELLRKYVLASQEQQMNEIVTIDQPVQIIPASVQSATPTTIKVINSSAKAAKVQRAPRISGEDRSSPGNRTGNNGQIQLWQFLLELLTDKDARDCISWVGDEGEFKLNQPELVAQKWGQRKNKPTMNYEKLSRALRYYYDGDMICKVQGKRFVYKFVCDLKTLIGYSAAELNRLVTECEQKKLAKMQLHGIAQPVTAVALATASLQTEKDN
The note with it: protein: recombinant; tags: N-terminal GST; dsDNA, one strand shown. In a few lines:
as §1

Test [4] addresses T4, ERG (Homo sapiens, UniProt P11308 1-479).
T4 sequence: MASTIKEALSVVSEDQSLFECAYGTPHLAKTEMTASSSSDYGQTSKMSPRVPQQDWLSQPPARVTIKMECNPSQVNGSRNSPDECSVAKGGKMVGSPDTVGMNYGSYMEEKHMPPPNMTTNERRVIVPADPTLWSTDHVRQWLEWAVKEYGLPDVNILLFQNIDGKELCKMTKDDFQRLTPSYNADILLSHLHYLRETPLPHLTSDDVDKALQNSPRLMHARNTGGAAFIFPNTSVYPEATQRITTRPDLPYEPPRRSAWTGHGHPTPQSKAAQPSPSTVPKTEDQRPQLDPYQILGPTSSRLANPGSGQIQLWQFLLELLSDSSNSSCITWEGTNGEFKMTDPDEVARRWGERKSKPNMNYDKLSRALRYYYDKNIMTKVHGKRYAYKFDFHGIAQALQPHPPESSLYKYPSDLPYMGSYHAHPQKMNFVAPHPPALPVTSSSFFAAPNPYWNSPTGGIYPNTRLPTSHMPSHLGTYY
Particulars: protein: recombinant; tags: N-terminal GST; dsDNA, one strand shown. In a few lines: as §1

Test [5] concerns the target ELF1 (Homo sapiens, UniProt P32519 1-619). Particulars: protein: recombinant; tags: N-terminal GST; dsDNA, one strand shown. In a few lines: as §1
Test [6] has as its target T5, EHF (Homo sapiens, UniProt Q9NZC4 1-300).
T5 sequence: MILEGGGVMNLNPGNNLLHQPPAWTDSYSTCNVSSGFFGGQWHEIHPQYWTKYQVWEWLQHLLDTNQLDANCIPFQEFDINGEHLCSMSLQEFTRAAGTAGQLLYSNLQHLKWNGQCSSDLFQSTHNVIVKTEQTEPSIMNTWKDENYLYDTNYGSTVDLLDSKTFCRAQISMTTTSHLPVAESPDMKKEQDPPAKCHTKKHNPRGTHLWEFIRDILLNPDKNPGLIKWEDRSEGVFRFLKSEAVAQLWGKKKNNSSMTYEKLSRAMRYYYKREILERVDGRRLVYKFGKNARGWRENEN
The note with it: protein: recombinant; tags: N-terminal GST; dsDNA, one strand shown. In a few lines:
as §1

The target of test [7] is SPI1 (Homo sapiens, UniProt P17947 1-270). Particulars: protein: recombinant; tags: N-terminal GST; dsDNA, one strand shown. In a few lines:
as §1

Test [8] concerns the target SPIB (Homo sapiens, UniProt Q01892 1-262). Particulars: protein: recombinant; tags: N-terminal GST; dsDNA, one strand shown. In a few lines: as §1
For test [9], the target named is T6, FEV (Homo sapiens, UniProt Q99581 1-238).
T6 sequence: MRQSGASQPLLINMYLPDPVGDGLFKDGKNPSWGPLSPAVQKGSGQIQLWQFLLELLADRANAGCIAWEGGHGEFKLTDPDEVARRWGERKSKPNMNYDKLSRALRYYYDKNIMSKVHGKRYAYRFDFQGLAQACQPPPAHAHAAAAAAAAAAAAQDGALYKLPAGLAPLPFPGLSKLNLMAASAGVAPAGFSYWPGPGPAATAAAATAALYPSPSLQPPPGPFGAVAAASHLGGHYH
Particulars: protein: recombinant; tags: N-terminal GST; dsDNA, one strand shown. In a few lines:
as §1

Test [10] concerns the target ETV5 (Homo sapiens, UniProt P41161 1-510). Particulars: protein: recombinant; tags: N-terminal GST; dsDNA, one strand shown. In a few lines: as §1
Test [11] deals with HSF1 (Homo sapiens, UniProt Q00613 1-529). The note with it: protein: recombinant; tags: N-terminal GST; chain copies: 3; dsDNA, one strand shown. In a few lines:
as §1

The target in test [12] is T7, SPIC (Homo sapiens, UniProt Q8N5J4 1-248).
T7 sequence: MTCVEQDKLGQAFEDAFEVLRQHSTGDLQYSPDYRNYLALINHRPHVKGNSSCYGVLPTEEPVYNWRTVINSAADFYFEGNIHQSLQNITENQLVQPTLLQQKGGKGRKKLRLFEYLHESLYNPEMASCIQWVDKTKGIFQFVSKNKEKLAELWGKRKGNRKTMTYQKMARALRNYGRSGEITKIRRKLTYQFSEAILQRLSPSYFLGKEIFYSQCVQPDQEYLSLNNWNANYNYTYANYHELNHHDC
The note with it: protein: recombinant; tags: N-terminal GST; dsDNA, one strand shown. In a few lines:
as §1

In test [13] the target is ELF4 (Homo sapiens, UniProt Q99607 1-663). The note with it: protein: recombinant; tags: N-terminal GST; dsDNA, one strand shown. In a few lines: as §1
Test [14] has as its target T8, ELK4 (Homo sapiens, UniProt P28324-2 1-405).
T8 sequence: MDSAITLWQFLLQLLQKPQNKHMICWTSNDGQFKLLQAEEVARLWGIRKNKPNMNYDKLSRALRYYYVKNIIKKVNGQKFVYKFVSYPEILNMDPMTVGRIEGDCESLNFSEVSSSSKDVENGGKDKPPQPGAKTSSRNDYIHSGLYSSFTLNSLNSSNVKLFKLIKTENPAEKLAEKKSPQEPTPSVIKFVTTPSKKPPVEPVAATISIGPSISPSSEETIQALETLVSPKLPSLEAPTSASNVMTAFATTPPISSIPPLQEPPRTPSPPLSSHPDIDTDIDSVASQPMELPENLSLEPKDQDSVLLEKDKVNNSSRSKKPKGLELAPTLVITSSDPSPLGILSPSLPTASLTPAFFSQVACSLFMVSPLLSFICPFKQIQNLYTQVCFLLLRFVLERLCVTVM
The note with it: protein: recombinant; tags: N-terminal GST; dsDNA, one strand shown. In a few lines:
as §1

Test [15] deals with T9, ETV2 (Homo sapiens, UniProt O00321 1-342).
T9 sequence: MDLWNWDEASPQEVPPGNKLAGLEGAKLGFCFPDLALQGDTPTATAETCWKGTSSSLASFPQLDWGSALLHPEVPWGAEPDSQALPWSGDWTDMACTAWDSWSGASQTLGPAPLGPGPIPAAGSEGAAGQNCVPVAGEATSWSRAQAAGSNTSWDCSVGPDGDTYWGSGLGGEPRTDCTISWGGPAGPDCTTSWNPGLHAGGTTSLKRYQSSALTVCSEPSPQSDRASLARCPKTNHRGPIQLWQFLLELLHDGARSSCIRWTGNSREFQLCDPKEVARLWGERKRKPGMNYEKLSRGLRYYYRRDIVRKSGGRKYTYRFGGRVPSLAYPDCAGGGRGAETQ
The note with it: protein: recombinant; tags: N-terminal GST; dsDNA, one strand shown. In a few lines:
as §1

In test [16] the target is T10, ELF3 (Homo sapiens, UniProt P78545 1-371).
T10 sequence: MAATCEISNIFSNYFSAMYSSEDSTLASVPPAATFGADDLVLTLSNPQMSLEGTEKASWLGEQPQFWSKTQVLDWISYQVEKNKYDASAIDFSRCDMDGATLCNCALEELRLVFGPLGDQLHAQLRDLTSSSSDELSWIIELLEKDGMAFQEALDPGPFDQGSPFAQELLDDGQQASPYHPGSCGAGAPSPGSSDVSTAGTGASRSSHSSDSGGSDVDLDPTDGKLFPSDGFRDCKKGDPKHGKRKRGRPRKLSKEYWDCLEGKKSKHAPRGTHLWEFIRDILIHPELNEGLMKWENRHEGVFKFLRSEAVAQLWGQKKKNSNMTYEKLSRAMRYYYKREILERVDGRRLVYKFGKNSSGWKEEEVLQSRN
Particulars: protein: recombinant; tags: N-terminal GST; dsDNA, one strand shown. In a few lines: as §1

Test [17] deals with CRX (Homo sapiens, UniProt O43186 1-299). Particulars: protein: recombinant; tags: N-terminal GST; dsDNA, one strand shown. In a few lines:
as §1

For test [18], the target named is ETV1 (Homo sapiens, UniProt P50549 1-477). Particulars: protein: recombinant; tags: N-terminal GST; dsDNA, one strand shown. In a few lines: as §1
Sequence of ETV1 (P50549 whole entry): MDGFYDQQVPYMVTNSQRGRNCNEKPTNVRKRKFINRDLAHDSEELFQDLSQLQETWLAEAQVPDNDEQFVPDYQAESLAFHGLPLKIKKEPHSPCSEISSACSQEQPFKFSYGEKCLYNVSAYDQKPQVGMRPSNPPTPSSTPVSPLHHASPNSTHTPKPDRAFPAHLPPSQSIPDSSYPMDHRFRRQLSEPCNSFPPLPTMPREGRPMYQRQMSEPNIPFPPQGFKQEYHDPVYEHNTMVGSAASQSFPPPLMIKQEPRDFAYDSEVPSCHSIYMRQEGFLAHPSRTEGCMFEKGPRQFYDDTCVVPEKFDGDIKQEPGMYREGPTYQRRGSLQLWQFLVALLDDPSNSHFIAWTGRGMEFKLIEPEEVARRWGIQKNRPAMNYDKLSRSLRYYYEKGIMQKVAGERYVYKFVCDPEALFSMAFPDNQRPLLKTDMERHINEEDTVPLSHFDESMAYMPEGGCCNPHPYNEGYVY

Sequence of ELF1 (P32519 whole entry): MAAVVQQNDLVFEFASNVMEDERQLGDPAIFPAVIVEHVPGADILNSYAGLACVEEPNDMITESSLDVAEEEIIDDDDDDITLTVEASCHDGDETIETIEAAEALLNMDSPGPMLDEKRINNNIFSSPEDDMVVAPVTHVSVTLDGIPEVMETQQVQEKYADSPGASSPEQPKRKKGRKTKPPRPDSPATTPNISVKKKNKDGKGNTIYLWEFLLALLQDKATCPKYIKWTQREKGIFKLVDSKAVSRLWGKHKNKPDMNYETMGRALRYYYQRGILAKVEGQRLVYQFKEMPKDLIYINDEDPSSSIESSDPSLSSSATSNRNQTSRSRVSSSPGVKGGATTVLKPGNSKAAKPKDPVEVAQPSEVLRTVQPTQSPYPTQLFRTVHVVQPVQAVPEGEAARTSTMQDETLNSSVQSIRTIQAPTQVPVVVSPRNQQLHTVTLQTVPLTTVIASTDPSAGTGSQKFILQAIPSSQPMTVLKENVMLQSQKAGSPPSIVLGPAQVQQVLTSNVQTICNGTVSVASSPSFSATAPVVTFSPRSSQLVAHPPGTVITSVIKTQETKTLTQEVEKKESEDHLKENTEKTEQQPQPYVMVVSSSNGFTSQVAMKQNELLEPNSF
Sequence of CRX (O43186 whole entry): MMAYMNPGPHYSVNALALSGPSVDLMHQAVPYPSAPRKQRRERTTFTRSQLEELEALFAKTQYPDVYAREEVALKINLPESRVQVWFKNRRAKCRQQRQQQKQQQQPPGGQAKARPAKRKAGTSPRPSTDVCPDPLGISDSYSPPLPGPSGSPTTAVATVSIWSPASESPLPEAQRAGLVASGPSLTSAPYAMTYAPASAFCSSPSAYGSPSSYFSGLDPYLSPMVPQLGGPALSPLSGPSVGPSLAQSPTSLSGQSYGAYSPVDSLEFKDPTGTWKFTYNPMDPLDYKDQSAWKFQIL
Sequence of SPIB (Q01892 whole entry): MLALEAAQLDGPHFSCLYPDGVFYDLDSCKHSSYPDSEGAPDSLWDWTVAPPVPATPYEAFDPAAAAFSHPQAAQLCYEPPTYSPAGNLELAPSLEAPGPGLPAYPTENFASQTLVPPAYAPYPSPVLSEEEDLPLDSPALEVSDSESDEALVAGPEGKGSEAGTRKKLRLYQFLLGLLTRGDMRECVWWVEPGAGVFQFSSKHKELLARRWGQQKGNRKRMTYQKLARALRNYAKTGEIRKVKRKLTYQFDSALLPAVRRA
Sequence of ETV5 (P41161 whole entry): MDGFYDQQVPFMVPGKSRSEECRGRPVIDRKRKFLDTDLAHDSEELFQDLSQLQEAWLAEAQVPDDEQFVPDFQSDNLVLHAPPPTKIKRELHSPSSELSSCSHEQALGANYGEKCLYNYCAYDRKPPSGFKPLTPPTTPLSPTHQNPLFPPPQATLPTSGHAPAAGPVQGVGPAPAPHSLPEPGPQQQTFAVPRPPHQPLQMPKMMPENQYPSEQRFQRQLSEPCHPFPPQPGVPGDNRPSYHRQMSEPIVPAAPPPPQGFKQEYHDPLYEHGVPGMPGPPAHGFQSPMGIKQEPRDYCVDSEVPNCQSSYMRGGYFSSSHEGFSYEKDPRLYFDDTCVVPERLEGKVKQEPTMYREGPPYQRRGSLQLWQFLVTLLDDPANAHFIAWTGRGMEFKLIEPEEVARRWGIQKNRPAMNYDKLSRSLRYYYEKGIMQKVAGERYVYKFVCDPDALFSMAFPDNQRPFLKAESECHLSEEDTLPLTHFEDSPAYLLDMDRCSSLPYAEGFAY
Sequence of ELF4 (Q99607 whole entry): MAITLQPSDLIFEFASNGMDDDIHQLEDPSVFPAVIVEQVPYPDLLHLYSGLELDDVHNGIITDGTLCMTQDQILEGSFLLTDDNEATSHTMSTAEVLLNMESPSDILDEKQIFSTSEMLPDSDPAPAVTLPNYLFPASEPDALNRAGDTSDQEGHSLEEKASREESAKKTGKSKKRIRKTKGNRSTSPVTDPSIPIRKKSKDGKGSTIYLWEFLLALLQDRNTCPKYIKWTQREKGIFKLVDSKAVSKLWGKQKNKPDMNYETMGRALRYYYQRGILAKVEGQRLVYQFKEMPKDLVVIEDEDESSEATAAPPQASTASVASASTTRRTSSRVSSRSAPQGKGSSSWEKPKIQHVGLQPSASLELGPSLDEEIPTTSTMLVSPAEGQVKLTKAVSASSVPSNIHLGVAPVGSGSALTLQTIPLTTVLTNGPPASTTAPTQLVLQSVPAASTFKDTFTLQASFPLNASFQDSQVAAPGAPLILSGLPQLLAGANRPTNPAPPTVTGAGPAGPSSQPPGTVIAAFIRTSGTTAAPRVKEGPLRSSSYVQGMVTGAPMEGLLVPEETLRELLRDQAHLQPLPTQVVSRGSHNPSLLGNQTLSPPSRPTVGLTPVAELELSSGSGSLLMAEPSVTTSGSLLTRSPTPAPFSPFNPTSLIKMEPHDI
Sequence of HSF1 (Q00613 whole entry): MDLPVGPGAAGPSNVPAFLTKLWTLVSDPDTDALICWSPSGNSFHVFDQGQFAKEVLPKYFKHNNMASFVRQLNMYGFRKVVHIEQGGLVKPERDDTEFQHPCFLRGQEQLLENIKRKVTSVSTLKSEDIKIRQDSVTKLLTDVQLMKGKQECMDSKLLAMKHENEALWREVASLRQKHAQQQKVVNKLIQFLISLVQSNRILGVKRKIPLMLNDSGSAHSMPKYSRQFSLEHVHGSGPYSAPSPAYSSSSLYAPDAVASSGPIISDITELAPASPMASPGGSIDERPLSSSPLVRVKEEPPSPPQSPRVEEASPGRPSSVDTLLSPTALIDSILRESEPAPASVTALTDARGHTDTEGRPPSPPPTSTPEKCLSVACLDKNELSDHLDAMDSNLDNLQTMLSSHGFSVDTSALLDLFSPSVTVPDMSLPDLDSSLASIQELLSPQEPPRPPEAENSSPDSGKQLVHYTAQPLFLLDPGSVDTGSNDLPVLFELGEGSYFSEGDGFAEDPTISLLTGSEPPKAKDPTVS

Regarding TCACTA, the binding signal is 1.21 fold enrichment (6-mer frequency, TF over GST control) in [1]; 1.22 fold enrichment (6-mer frequency, TF over GST control) in [2]; 1.17 fold enrichment (6-mer frequency, TF over GST control) in test [3]; 1.17 fold enrichment (6-mer frequency, TF over GST control) in [4]; 1.21 fold enrichment (6-mer frequency, TF over GST control) in test [5]; 1.17 fold enrichment (6-mer frequency, TF over GST control) in [6]. In addition, the binding signal in test [7] is 1.23 fold enrichment (6-mer frequency, TF over GST control); in [8], 1.25 fold enrichment (6-mer frequency, TF over GST control); in test [9], 1.11 fold enrichment (6-mer frequency, TF over GST control); in test [10], 1.06 fold enrichment (6-mer frequency, TF over GST control); in test [11], 1.16 fold enrichment (6-mer frequency, TF over GST control); in test [12], 1.16 fold enrichment (6-mer frequency, TF over GST control). Also, the binding signal is 1.12 fold enrichment (6-mer frequency, TF over GST control) in test [13]; 1.28 fold enrichment (6-mer frequency, TF over GST control) in test [14]; 1.18 fold enrichment (6-mer frequency, TF over GST control) in test [15]; 1.19 fold enrichment (6-mer frequency, TF over GST control) in [16]; 1.27 fold enrichment (6-mer frequency, TF over GST control) in test [17]; 1.06 fold enrichment (6-mer frequency, TF over GST control) in test [18].
